This experiment is described as follows: probe aNOTCH2 binding on compound microarray – biochemical, small-molecule microarray, 635/667 nm fluorescence, primary screen (AID 1121).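 Note: score merges feature fluorescence read at 667 nm with its signal to noise.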 Conditions: higher = more signal.
`COCCOC(=O)N1C(=O)[C@@]2(c3cc(C#CC4(O)CCCCCC4)ccc31)[C@H](C(=O)N1CCCCCCC1)[C@H]1C(=O)O[C@H](c3ccccc3)[C@H](c3ccccc3)N1[C@@H]2c1ccc(O)cc1` showed a composite z-score of 0.337.
The value for `C=CCC(OC(C)=O)[C@@H]1[C@@H](N(Cc2cc3ccccc3o2)C(=O)Cc2ccc(F)cc2)c2cc(OCCCO)ccc2N1C(=O)c1ccc(-c2ccccc2)cc1` (stereo partly specified) was 0.0017; that for `O=C(CS)NCCCCCNC(=O)[C@H]1C[C@H]2C(=O)N[C@@H](Cc3ccccc3)C(=O)N2[C@H]1c1ccc(O)cc1` was -0.0598.
Take `CO[C@H]1COC(=O)CC=C[C@@H](C)COC(=O)[C@@H](C)NC(=O)CC=C[C@@H]1C`: the composite z-score is -0.153.
With `CCC(=O)[C@]12O[C@@]3([C@@H]4C(=O)OCC[C@@H]41)N(Cc1ccccc1)C(C)=C(C(=O)OC)[C@@H](c1ccccc1)N3C2=O`, the composite z-score is -0.164.
Regarding `C[C@]1(C(=O)NCCN2CCOCC2)c2ccccc2C(=O)N(Cc2ccccc2)[C@H]1c1ccc(CO)cc1`, the composite z-score is -0.154.
To `CC[C@H]1C2=C3C(CC[C@H]4C(OC)OC[C@](C)([C@@H]34)N(C(=O)OC(C)(C)C)C2)C(CO)C1CO` (stereo partly specified) belongs 0.437; to `O=C1c2ccccc2[C@@]2(Cc3ccccc3N(CC(F)(F)F)C2=O)[C@H](c2ccc(CO)cc2)N1C1CCCCC1`, -0.122.
On to `C=C(C(=O)CC[C@H](OC(=O)c1ccccc1-c1ccccc1C(=O)O)c1ccc(CO)o1)C(C)C`, for which the composite z-score is -0.0986.
The value for `CC1=C([C@H](O)CCc2ccccc2)[C@H](CO)[C@@H]2C(=O)N(Cc3ccccc3)C(=O)[C@@H]2C1` was -0.117.
The value for `O=C1O[C@H](c2ccccc2)[C@H](c2ccccc2)N2[C@H]1[C@@H](C(=O)NC[C@H](O)c1ccccc1)[C@]1(C(=O)Nc3ccc(C#CC4=CCCCC4)cc31)[C@H]2c1ccc(OCCO)cc1` was -0.0741.
To `COc1cc(Cc2cc3c(c(CCc4ccccc4)n2)[Si](C(C)C)(C(C)C)OC3)cc(OC)c1OC` belongs -0.165; to `CO[C@H]1O[C@H](CO)[C@@H](OC(=O)CCc2ccccc2)[C@@H]2OC(=O)[C@H](Cc3cccc(Br)c3)C/C=C/C[C@@H](Cc3cccc(Br)c3)C(=O)O[C@@H]12`, -0.114.
For the molecule `Cc1ccc(S[C@]2(C(=O)NCCCN(C)C)CC(=O)N(C3CCCCC3)[C@@H]2c2ccc(CO)cc2I)cc1`, the composite z-score was -0.107.
To `COC(=O)[C@@]1(Cc2ccccc2CN=[N+]=[N-])N=C(c2ccc(OCCCO)cc2)O[C@H]1c1ccccc1N=[N+]=[N-]` belongs 0.215.
The value for `CO[C@@H]1COC(=O)[C@H](C)NC(=O)CC=C[C@@H](C)[C@H](OC)COC(=O)[C@H](C)NC(=O)CC=C[C@H]1C` was -0.124; that for `COCCOC(=O)N1C(=O)[C@@]2(c3cc(C#CCNC(N)=O)ccc31)[C@H](c1ccc(OCCO)cc1)N1[C@H](c3ccccc3)[C@H](c3ccccc3)OC(=O)[C@H]1[C@@H]2C(=O)Nc1nc2ccccc2s1` was -0.126; that for `C=CC[C@@]1(C(=O)N2CCOCC2)N=C(c2ccc(OCCCO)cc2)O[C@@H]1c1ccccc1` was -0.327.
The value for `COc1cc2c(cc1OC)CN(C(=O)[C@H]1[C@@H]3C(=O)O[C@@H](c4ccccc4)[C@@H](c4ccccc4)N3[C@@H](c3ccc(O)cc3)[C@]13C(=O)Nc1ccc(C#CC4(O)CCCCCC4)cc13)CC2` was 0.286; that for `O=C/C=C/c1ccccc1Cl` was -0.0866.
Consider `C=CCC(OC(C)=O)[C@@H]1[C@@H](N(Cc2cccc3ccccc23)C(=O)Cc2ccc(F)cc2)c2cc(OCCCO)ccc2N1C(=O)Cc1ccc2ccccc2c1` (stereo partly specified), for which the composite z-score was -0.0194.
The value for `CC(=O)NCCCC[C@@H]1NC(=O)[C@@H]2C[C@H](C(=O)NCCCCCNC(=O)CS)[C@H](c3ccc(O)cc3)N2C1=O` was -0.203; that for `C[N+](C)(C)CCCCNC(=O)[C@@H]1C[C@@H]2C(=O)N3CCC[C@H]3C(=O)N2[C@@H]1c1cccc(OCCO)c1` was -0.153; that for `O=C(NCC(O)CO)[C@]1(Cc2ccccc2)N=C(c2ccc(OCCCO)cc2)O[C@@H]1c1ccccc1` (stereo partly specified) was 0.257.
The value for `COC(=O)Cn1c(C(=O)N2CCCC2)cc2c1C[C@H]1CN(C(=O)c3ccccc3)[C@@](Cc3ccccc3)(C(=O)OC)[C@@H]21` was 0.0292; that for `CCOC(=O)[C@H]1C/C=C/C[C@H](C(=O)OCC)C(=O)O[C@H]2[C@@H](OC)O[C@H](CO)[C@@H](OC(=O)Nc3ccc(Br)cc3)[C@@H]2OC1=O` was -0.0863; that for `CO[C@@H]1COC(=O)[C@@H]2CCCN2C(=O)CC=C[C@@H](C)[C@H](OC)COC(=O)[C@@H]2CCCN2C(=O)CC=C[C@H]1C` was -0.141.
To `COCCOC(=O)N1C(=O)[C@@]2(c3cc(C#CCCO)ccc31)[C@H](c1ccc(O)cc1)N1[C@H](c3ccccc3)[C@H](c3ccccc3)OC(=O)[C@H]1[C@@H]2C(=O)Nc1nc2ccccc2s1` belongs -0.0649; to `COc1cc2c(cc1OC)CN(C(=O)[C@@H]1[C@H]3C(=O)O[C@H](c4ccccc4)[C@H](c4ccccc4)N3[C@H](c3ccccc3OCCO)[C@@]13C(=O)Nc1ccccc13)CC2`, -0.112.
On to `COc1ccc([Si](C)(C)[C@H]2[C@H](CCO)O[C@@]3(C(=O)N(Cc4ccc(N5CCCCC5=O)cc4)c4ccccc43)[C@@H]2C)cc1`, for which the composite z-score was -0.0846.
The value for `CCCCO[C@H]1C[C@H]2C(Br)=C[C@@]1(CO)C(=O)[C@]21CO1` was -0.201; that for `CCOC(=O)C[C@H]1[C@H](OC(=O)c2ccccc2-c2ccccc2)[C@@H](NC(=O)C2CCCCC2)c2cc(OCCCO)ccc2N1C(=O)c1ccccc1` was -0.0784.
The value for `CO[C@H]1COC(=O)[C@H](C)NC(=O)CC=C[C@@H](C)[C@H](NS(=O)(=O)c2ccc(C)cc2)COC(=O)[C@@H](OCc2ccccc2)C=C[C@@H]1C` was -0.154; that for `CC(C)CNC(=O)[C@@]1(C)c2ccccc2C(=O)N(Cc2ccc(OC(F)(F)F)cc2)[C@H]1c1ccc(CO)cc1` was -0.0094.
Regarding `CC(C)C[C@@H]1NC(=O)[C@H]2C[C@@H](C(=O)NCCCCCC[N+](C)(C)C)[C@@H](c3ccc(O)cc3)N2C1=O`, the composite z-score is -0.164.
To `C=CC[C@@]1(C(=O)NCC(O)CO)N=C(c2ccc(OCCCO)cc2)O[C@@H]1c1ccccc1CN=[N+]=[N-]` (stereo partly specified) belongs -0.0759.
